Source: PubChem (National Center for Advancing Translational Sciences (NCATS))
gsp agonist = activates gsp, the McCune-Albright syndrome mutation; gsp mutant cells, cAMP HTRF, 30 min; Potency, µM (series often up to 76.9 µM), without a hit: at the top dose activation (cAMP increase), hits mostly activators; 340,000 tested, 0.13% active; AID 624287; active = well fitted activation curve with a large enough effect; inconclusive = small, poorly fitted or top-dose-only effect, or another doubt; inactive = no such curve, though single readings can be large or run the other way; cell line not stated here;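 note: phosphodiesterase inhibitor Ro 20-1724 added with compounds to block cAMP breakdown; potency is the fitted concentration of half-maximal effect; nearly all actives have a fitted effect of over 60% in size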
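Cells stably selected in G418 were plated at 2000/well, grown 16-24 hr, then given compounds in DMSO with the PDE inhibitor […] (300 uM solution added) for 30 min at 37C; cAMP was read by HTRF.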
gsp antagonist = gsp mutant antagonism; gsp-mutant cells, cAMP HTRF, 30 min; Potency, µM (highest dose often 76.9 µM), without a hit: at the highest dose activity change, negative = inhibition, actives largely listed as inhibitors; 340,000 tested, 0.4% active; AID 624288; calls by dose curve; cell line not stated here;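 note: intracellular cAMP measured with PDE inhibitor Ro 20-1724 present during compound exposure; potency is the fitted concentration of half-maximal effect; % is set by controls: 0 for no effect and ±100 for the full control effect; nearly all actives have a fitted effect of over 65% in size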
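Measurement of cellular cAMP by homogeneous time-resolved fluorescence following a 30 min compound exposure at 37C. The PDE inhibitor […] was present throughout; the assay buffer was DPBS with 0.05% BSA and 0.005% Tween 20.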
Akt phos inh = inhibitors of Akt phosphorylation | activity change, % for hits at 50 µM | Neuro2A IGF-stimulated pAkt S473 HTRF, 20 min; stronger effect = lower value | 360,000 tested, 0.32% active | AID 651550; in the data active = activity change below about -80%; inconclusive = mostly about -51% to -80%; note: % is set by controls: 0 for no effect and ±100 for the full control effect
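Neuro2A cells in DMEM with 0.5% FBS, overnight at 37 deg C, given compound at single 50 µM final, then IGF (6 nM final) for 20 min at 37 deg C. Lysed; phospho-Akt Ser473 by HTRF after 24 h, 665/615 ratio.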
RXFP1 ag = RXFP1 (human) receptor agonism. Q9HBX9. HEK293T-RXFP1 cAMP TR-FRET, 30 min; response scale: percent of porcine relaxin response, buffer zero. Potency, µM (highest dose often 57.5 µM), inactives show at the top dose activation, usual class: activators. 370,000 tested, 0.3% active. AID 2676; active = well fitted activation curve with a large enough effect; inconclusive = small, poorly fitted or top-dose-only effect; note: potency is the fitted concentration of half-maximal effect; % is set by controls: 0 for no effect and ±100 for the full control effect; nearly all actives have a fitted effect of over 60% in size
Target sequence (Q9HBX9 whole entry, looked up): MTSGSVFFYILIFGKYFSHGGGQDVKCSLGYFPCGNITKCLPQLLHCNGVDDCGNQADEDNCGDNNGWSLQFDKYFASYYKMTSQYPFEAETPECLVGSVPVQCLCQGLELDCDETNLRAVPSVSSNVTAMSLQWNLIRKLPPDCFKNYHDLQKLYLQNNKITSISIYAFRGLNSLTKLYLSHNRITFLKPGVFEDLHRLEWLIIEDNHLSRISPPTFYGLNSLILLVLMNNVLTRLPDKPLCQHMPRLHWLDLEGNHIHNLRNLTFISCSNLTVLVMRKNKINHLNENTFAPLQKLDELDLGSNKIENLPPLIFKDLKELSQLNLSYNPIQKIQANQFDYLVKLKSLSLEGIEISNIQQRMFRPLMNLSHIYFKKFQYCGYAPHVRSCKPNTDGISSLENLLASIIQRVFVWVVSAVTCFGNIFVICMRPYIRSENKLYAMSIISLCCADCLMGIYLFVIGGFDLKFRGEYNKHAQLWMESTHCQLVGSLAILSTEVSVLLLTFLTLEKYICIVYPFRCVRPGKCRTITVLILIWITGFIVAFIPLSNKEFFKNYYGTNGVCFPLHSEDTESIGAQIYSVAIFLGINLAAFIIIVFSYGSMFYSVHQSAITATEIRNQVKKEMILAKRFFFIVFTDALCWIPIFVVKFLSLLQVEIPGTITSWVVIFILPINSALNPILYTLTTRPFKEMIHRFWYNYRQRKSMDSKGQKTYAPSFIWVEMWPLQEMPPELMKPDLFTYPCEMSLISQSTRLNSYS
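HEK293 cells stably expressing RXFP1, treated 30 min at 37C with compounds plus PDE4 inhibitor Ro 20174; cAMP measured by HTRF TR-FRET. Normalized to buffer and 29 nM porcine relaxin; EC50 by Hill fit.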
RXFP1 antag = antagonists of human relaxin receptor RXFP1; activity change, negative = inhibition, % at 57.5 µM; AID 1259400; HEK293-RXFP1, relaxin-stimulated cAMP HTRF, 30 min; stronger effect = lower value; 350,000 tested, 0.59% active;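 active = activity change of -60% or lower, but not beyond a set lower limit; inconclusive = change between -60% and -40%, or beyond the set limit; inactive = change above -40%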; note: % is set by controls: 0 for no effect and ±100 for the full control effect
Active calls of the source: *; i = inactive; ? = inconclusive; nt = not tested or not shown; [ ] = another dose, or the depositor's remark. Rows were chosen to be rich in hits. Some 1.3% of all compounds tested hit in one or more screens of this group.

SMILES	gsp agonist	gsp antagonist	Akt phos inh	RXFP1 ag	RXFP1 antag
Cn1c(=O)c2[nH]c(CCc3ccncc3)nc2n(C)c1=O	?	13%	i	nt	5
CN(C)CCCNc1ncnc2sc(-c3ccccc3)cc12	20%	11%	i	0%	-13
O=C(CSc1nc2ccccc2nc1SCC(=O)N1CCOCC1)N1CCOCC1	?	-7%	nt	4%	0
CCCOc1cccc(C2c3c(-c4ccccc4O)n[nH]c3C(=O)N2Cc2ccco2)c1 (stereo not given)	nt	nt	nt	0%	-80*
Cc1nc2sc(C(N)=O)c(N)c2c(-c2ccc(Br)cc2)c1C(=O)Nc1ccc(Cl)cc1	nt	nt	nt	-5%	-6
COc1cc2nc(NC(=O)c3ccc(S(=O)(=O)N4CCOCC4)cc3)sc2cc1OC	nt	nt	nt	-1%	nt
CC(=O)N1N=C(c2cccs2)CC1c1cc2cc(C)ccc2nc1Cl (stereo not given)	-37%	50µM*	i	7%	2
COc1ccc(-n2cc(C(=O)Nc3ccccc3C#N)c3ccccc3c2=O)cc1	nt	nt	nt	0%	0
N#C/C(=C\c1ccc(O)c([N+](=O)[O-])c1)c1nc2ccccc2s1	-1%[15.4 µM]	35µM*	i	2%	12
O=C1Nc2ccccc2C1(c1ccc(O)cc1)c1ccc(O)cc1	nt	nt	nt	nt	-29
Cc1c(C(=O)N2CCC(C)CC2)c(S(=O)(=O)N(Cc2ccccc2)C(C)(C)C)c(C)n1C	nt	nt	nt	2%	-10
COc1ccc(Br)cc1CNC(=O)c1ccc2c(c1)nc1n2CCCCC1	nt	nt	nt	3%	?
O=S(=O)(NCCC1=CCCCC1)c1ccc(Br)cc1	-21%	-3%	i	-1%	-70*
COCCn1c(=S)[nH]c2cc(C(=O)N3CCN(c4ccccc4OC)CC3)ccc2c1=O	5%	-3%	nt	0%	-112*
CCOc1ccc(Cn2c(CNS(=O)(=O)c3ccc(Cl)s3)nc3cccnc32)cc1	nt	nt	nt	0%	5
COc1ccc(-c2ocnc2C(=O)N2CCN(Cc3cccnc3)CC2)cc1	-11%	3%	i	1%	-1
COc1ccc(Cn2c(=O)c3oc4ccccc4c3n(Cc3ccc(F)cc3)c2=O)cc1	nt	nt	nt	3%	-11
Nc1cc(N)nc(SCc2cc([N+](=O)[O-])cc3c2OCOC3)n1	?	5%	i	12%	0
Cc1cc(=O)[nH]c(SCC(=O)C23CC4CC(CC(C4)C2)C3)c1C#N	19%	35µM*	i	1%	17
COc1cccc(NC(=O)c2ccc3nc(Cc4ccccc4)oc3c2)c1	nt	nt	nt	-1%	-8
Cc1cccc(-n2ncc3c(NCCCN4CCCC4=O)ncnc32)c1	-40%	-23%	-106%*	1%	-3
Cc1ccnc(NC(=O)c2cccc(S(=O)(=O)Nc3ccc(C)cc3C)c2)c1	?	-24%	i	nt	-77*
Cc1ccc(C(=O)NCC(=O)OCCOc2ccccc2Cl)cc1	-28%[15.4 µM]	-1%	i	0%	-84*
Cc1ccc(NC(=O)c2ccc(-n3cccn3)c([N+](=O)[O-])c2)cc1C	-20%	-13%	-110%*	1%	-18
Cc1cccc(N2C(=O)CCSC23C(=O)N(Cc2ccc(F)cc2)c2ccccc23)c1 (stereo not given)	nt	nt	nt	-2%	-63*
SMILES	gsp agonist	gsp antagonist	Akt phos inh	RXFP1 ag	RXFP1 antag
c1ccc(CC(Nc2ccccn2)c2ccccc2)cc1 (stereo not given)	-4%[15.4 µM]	-2%	i	0%	-60*
Cc1ccc(NC(=O)C2=C(c3ccccc3)S(=O)(=O)CCS2(=O)=O)cc1	-28%[15.4 µM]	28µM*	i	-5%	?
O=c1cc(-c2ccccc2)[nH]n1-c1ccccc1	20%	-18%	i	nt	-73*
O=C(NCCc1ccccc1)c1ccc(Cn2c(SCc3ccccc3F)nc3cccnc32)cc1	nt	nt	nt	-1%	-3
COc1ccc(NC(=O)COC(=O)CN2C(=O)NC(C)(C)C2=O)cc1	-4%	11%	i	0%	3
O=S(=O)(c1cccc(-c2cn3cccnc3n2)c1)N1CCCCCC1	?	4%	i	12%	2
COc1ccc(F)cc1S(=O)(=O)NC1CC(C)(C)NC(C)(C)C1	-15%	18%	-112%*	1%	2
COc1ccc(C(C)NCCC(c2ccc(OC(C)C)cc2)c2ccccc2OC)cc1 (stereo not given)	-2%	-3%	i	0%	-90*
CCc1nnc(NC(=O)CN2CCC(O)(c3ccccc3OC)CC2)s1	-61%	-1%	i	0%	12
COc1ccc(N=C2NC(=O)/C(=C/c3ccco3)S2)cc1	-14%	-19%	i	-1%	-10
CNC(=O)COc1ccc(NC(=O)CCn2nc(-c3ccc(C)cc3)c3ccccc3c2=O)cc1	nt	nt	nt	3%	-5
Cc1nc(-n2nc(C)c(CCC(C)C)c2C)sc1C(=O)Nc1ccc(Br)cc1	nt	nt	nt	17%	-4
CCOC(=O)C1CCN(C(=O)Cn2nc(CC)n3c(cc4occc43)c2=O)CC1	nt	nt	nt	22%	nt
CC(=O)c1cc(-c2ccccc2)n(CCC(=O)Nc2ccc(C)cc2C)c1C	nt	nt	nt	0%	-62*
CCOc1ccc(NC(=O)CN2CCSc3ccc(S(=O)(=O)N4CCCC4)cc32)cc1	nt	nt	nt	3%	nt
C=CCn1c(SCc2ccccc2C#N)nnc1-c1cc(Br)ccc1O	-2%	35µM*	nt	0%	-11
Cc1ccc(-n2c(Cl)c(Cl)nc(Cl)c2=O)cc1	-15%[15.4 µM]	5%	i	-3%	-103*
CC1(C)CC(NC(=O)c2sc3cc(Cl)ccc3c2Cl)CC(C)(C)N1	16%[15.4 µM]	nt	i	0%	-60*
N#Cc1cc(NC(=O)C(=O)O)c(Cl)c(NC(=O)C(=O)O)c1	nt	nt	nt	nt	9
CCOC(=O)/C(C#N)=C/c1ccc(OCC(=O)Nc2cc(C)ccc2C)c(OC)c1	-1%	-4%	-82%*	23%	20
O=C(NC(=S)N1CCN(c2ccc(Cl)cc2[N+](=O)[O-])CC1)c1cccs1	32%	?	i	-1%	-65*
Cc1snc(S(=O)(=O)/C(C#N)=N/Nc2cccc(C(F)(F)F)c2)c1C#N	8%	35µM*	i	0%	-4
O=S(=O)(c1ccc(Br)cc1)N1CCn2cccc2C1c1ccc(Br)cc1 (stereo not given)	nt	nt	nt	2%	5
CCOc1ccc(C2C(C(N)=O)=C(C)Nc3nc(SCc4ccccc4)nn32)cc1 (stereo not given)	nt	nt	nt	-2%	nt
CCOc1cc2[nH]c(=S)n(CCOC)c(=O)c2cc1OCC	4.5µM*	9%	i	-1%	?
